Source: PubChem BioAssay (National Center for Advancing Translational Sciences (NCATS))
A selection: hits, their analogues and other compounds. The true share with any hit is near 1.4%.
EPAC2 ag: EPAC2 (human) agonism; AID 720711; 360,000 tested, 0.079% active; EPAC2 activation, biochemical qHTS; response scale: 100% = 6.5 mM cAMP response; Q8WZA2; Potency, µM (top dose mostly 154 µM), for the others: top-dose activation, usual class: activators; further: potency means the concentration at half of the fitted maximal effect; nearly all actives have a fitted effect of over 50% in size
Target sequence (Q8WZA2 whole entry, looked up): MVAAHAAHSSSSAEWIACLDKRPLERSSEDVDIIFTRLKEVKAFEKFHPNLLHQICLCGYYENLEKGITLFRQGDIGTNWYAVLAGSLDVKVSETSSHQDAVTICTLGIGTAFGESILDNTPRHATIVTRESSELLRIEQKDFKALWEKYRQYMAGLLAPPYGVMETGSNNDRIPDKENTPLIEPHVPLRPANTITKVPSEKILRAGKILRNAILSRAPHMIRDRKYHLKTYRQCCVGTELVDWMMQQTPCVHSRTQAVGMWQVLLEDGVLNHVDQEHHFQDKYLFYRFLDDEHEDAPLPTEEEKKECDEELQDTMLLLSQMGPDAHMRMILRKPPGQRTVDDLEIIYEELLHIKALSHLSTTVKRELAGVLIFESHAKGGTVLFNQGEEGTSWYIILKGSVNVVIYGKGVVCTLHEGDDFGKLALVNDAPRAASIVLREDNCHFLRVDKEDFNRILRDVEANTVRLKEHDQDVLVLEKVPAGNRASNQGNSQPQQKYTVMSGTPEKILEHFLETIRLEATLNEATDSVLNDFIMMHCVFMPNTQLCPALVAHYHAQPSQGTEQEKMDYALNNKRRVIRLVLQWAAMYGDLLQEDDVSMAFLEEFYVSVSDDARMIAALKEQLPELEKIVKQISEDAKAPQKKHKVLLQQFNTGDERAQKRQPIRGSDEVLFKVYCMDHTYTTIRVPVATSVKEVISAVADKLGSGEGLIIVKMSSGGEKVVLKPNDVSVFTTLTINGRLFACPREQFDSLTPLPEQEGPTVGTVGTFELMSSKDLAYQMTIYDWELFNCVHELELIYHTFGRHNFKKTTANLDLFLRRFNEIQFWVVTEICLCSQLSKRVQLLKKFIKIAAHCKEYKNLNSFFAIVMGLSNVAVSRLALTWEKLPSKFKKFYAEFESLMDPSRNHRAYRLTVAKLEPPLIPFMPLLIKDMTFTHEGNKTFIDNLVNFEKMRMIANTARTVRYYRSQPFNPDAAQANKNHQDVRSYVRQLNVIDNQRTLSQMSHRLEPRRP
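Nucleotide exchange monitored as fluorescence drop when BODIPY-GDP leaves Rap1B. Reaction: 100 nM EPAC2, 250 nM RAP1B-BODIPY-GDP, 50 uM GDP, room temperature, kinetic read over 30 min. Activity expressed relative to 6.5 mM cAMP.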
hERG WT inh: blocks the wildtype human KCNH2 potassium channel. Q12809. U2OS, BacMam KCNH2, thallium flux FluxOr; active compounds read low. activity change, % at 1.84 µM. 340,000 tested, 0.37% active. AID 720551;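 active means maximum activity change below -70%; inconclusive means maximum activity change between -70% and -50%; inactive means maximum activity change above -50%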; further: on the % scale 0 is the no-effect control and ±100 the full control effect
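U2OS cells transduced with wild-type KCNH2 virus are loaded with FluxOr dye for 45 min, and thallium flux is measured in kinetic reads before and after stimulation buffer. Rate constants are normalized to DMSO controls.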
KCNH2 3.1 block: inhibitors of human KCNH2 3.1 potassium channel isoform; U2OS KCNH2 3.1, thallium flux FluxOr; active compounds read low; activity change, % (tested at about 1.8 µM); 340,000 tested, 0.95% active;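 active means maximum activity change below -70%; inconclusive means maximum activity change from -70% to -50%; inactive means maximum activity change above -50%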;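 further: thallium influx rate constant from kinetic fluorescence after stimulation buffer; on the % scale 0 is the no-effect control and ±100 the full control effect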
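Virally transduced U2OS (3.1 isoform, 4 h infection in dark at RT) → overnight 37 C → FluxOr + Red40 in HBSS/HEPES, 45 min → stimulation buffer, 2 min kinetic read → rate constant vs DMSO controls.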
EPAC1 agonist: activates human EPAC1 exchange factor; O95398; EPAC1 agonist qHTS, biochemical assay; response scale: 100% = response to 6.5 mM cAMP; Potency, µM (titrated, usually from 154 µM), for the others: at the highest dose activation, hits mostly activators; 360,000 tested, 0.073% active; AID 720707; further: potency means the concentration at half of the fitted maximal effect; nearly all actives have a fitted effect of over 60% in size
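Fluorescent GDP-exchange assay: 100 nM EPAC1 with 250 nM Rap1B preloaded with BODIPY-GDP and 50 uM GDP; compounds tested as concentration series, 5 min at room temperature, then read every 5 min for 30 min (ex 480/em 540 nm); normalized to 6.5 mM cAMP.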
EPAC2 antag: antagonists of human EPAC2 | Q8WZA2 | EPAC2 GEF exchange of Rap1B-BODIPY-GDP, fluorescence | Potency, µM (titrated, usually from 114 µM), inactives show at the top dose activity, negative = inhibition, most hits filed as inhibitors | 360,000 tested, 0.18% active; further: potency means the concentration at half of the fitted maximal effect; on the % scale 0 is the no-effect control and ±100 the full control effect; nearly all actives have a fitted effect of over 45% in size
EPAC1 antag: EPAC1 (human) antagonism. O95398. EPAC1 GEF assay, Rap1b-BODIPY-GDP exchange fluorescence. Potency, µM (series often up to 115 µM), without a hit: at the highest dose activity change, negative = inhibition, hits mostly inhibitors. 360,000 tested, 0.14% active;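 further: potency means the concentration at half of the fitted maximal effect; plate controls were vehicle for no effect and positive control for full effect; nearly all actives have a fitted effect of over 50% in size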
* hit, by the source's call; i = inactive; u = inconclusive; x = not tested or not shown. Unless noted, the call rests on the fitted dose curve; in most records, active means well fitted curve in the direction sought with a large enough effect; inconclusive means small, poorly fitted or top-dose-only effect, or another doubt; inactive means no such curve, though single readings can be large; an effect the other way counts as inactive or inconclusive.

SMILES	EPAC2 ag	hERG WT inh	KCNH2 3.1 block	EPAC1 agonist	EPAC2 antag	EPAC1 antag
O=C(NCCc1csc(-c2cccnc2)n1)c1ccc(Br)o1	-1%	-71*	6	-17%	22%	-1%
Cc1ccc(S(=O)(=O)NCc2ccc(C(=O)NCCCN3CCC(Cc4ccccc4)CC3)cc2)cc1	-3%	6	-81*	-4%	2%	5%
Cc1cc(OCCN2CC(C)OC(C)C2)ccc1[N+](=O)[O-] (stereo not given)	-10%	12	-1	-4%	8%	-1%
CCC1CCCCN1CCCNC(=O)CCC(=O)N1CC(C)Oc2ccccc21 (stereo not given)	10%	4	19	-16%	18%	25µM*
CC1=CC(C)(C)C(C(=O)O)C(C(=O)O)C1 (stereo not given)	-7%	-109*	3	1%	4%	3%
CCCN1C(=O)c2ccccc2NC1c1ccc(OC)cc1O (stereo not given)	6%	-10	7	-6%	-1%	6%
Cc1cccc(/C(N)=N/OC(=O)c2ccc3c(c2)OCO3)c1	-4%	-105*	-5	6%	4%	-3%
O=C(NCCc1ccccc1)c1cccc(S(=O)(=O)NCc2ccccc2)c1	3%	-4	0	5%	-8%	-3%
Cc1ccc(NC(=O)CN2C(=O)S/C(=C/c3ccc(O)c([N+](=O)[O-])c3)C2=O)cc1C	-12%	4	-4	1%	u	45µM*
CCN1CCN(Cc2c(O)ccc3c2O/C(=C\C=C\c2ccccc2)C3=O)CC1	u	0	-11	100µM*	56%	47%
COc1ccc(OCC(O)CN(C2CCCCC2)C2CCCCC2)cc1 (stereo not given)	6%	6	-31	1%	-8%	-12%
COc1ccc(C2NCCC3(O)CCCCC23)c(OC)c1OC (stereo not given)	3%	-296*	2	-1%	17%	6%
O=C(/C=C/c1ccc(O)cc1)c1ccccc1	7%	0	17	-2%	-9%	-18%
Cc1c(OCC(=O)Nc2cccnc2)ccc2c3c(c(=O)oc12)CCC3	0%	-19	5	-2%	1%	-8%
COc1cc(C2C=C(c3cccs3)Nc3ncnn32)cc(OC)c1OC (stereo not given)	24%	6	24	100µM*	120%	82%
OC(CNCCc1ccc(C(F)(F)F)cc1)COC(c1ccccc1)c1ccccc1 (stereo not given)	8%	x	-74*	-4%	-9%	-21%
Cc1cc(OCCN2CCC(Cc3ccccc3)CC2)ccc1[N+](=O)[O-]	14%	0	-71*	-4%	2%	7%
CN1CCN(/N=C/c2ccc(N(c3ccccc3)c3ccccc3)cc2)CC1	22%	20	-72*	9%	-16%	-6%
CN(CC(=O)Nc1cccc(F)c1)CC(=O)N1CCc2ccccc21	-6%	2	0	5%	5%	9%
O=C(NNC(=O)c1ccccc1O)c1ccc(Br)cc1	8%	4	4	9%	-17%	-19%
CCOc1ccc(CNCc2ccccc2Cl)cc1	2%	16	-1	-6%	9%	-1%
Cc1ccc(S(=O)(=O)N2CCN(CC(=O)N/N=C\c3ccncc3)CC2)cc1	21%	-2	-2	3%	5%	-25%
CC1CC(C)CN(C(=O)c2cccc(S(=O)(=O)Nc3cc(C(F)(F)F)ccc3Cl)c2)C1 (stereo not given)	-14%	7	x	-13%	50µM*	50µM*
COC(=O)C[C@@H]1C=C[C@H](NC(=O)Nc2cc(F)ccc2F)[C@@H](CO)O1	-1%	x	x	4%	4%	-13%
O=C(CNC(=O)c1ccco1)NNC(=O)c1cccc(Cl)c1	-3%	0	2	2%	7%	8%
SMILES	EPAC2 ag	hERG WT inh	KCNH2 3.1 block	EPAC1 agonist	EPAC2 antag	EPAC1 antag
N#C/C(=C(/O)C(Cl)(Cl)Cl)c1nc2ccccc2[nH]1	-1%	-8	-7	-2%	13µM*	-7%
Cc1ccc(C(=O)N2CCN(c3ccc(NC(=O)COc4ccccc4C)cc3)CC2)cc1	0%	-134*	-95*	1%	-17%	-25%
O=S(=O)(Nc1nc(-c2sccc2Cl)cs1)c1cc(Cl)ccc1Cl	-24%	2	-3	-12%	50µM*	79µM*
CCN1C(=O)/C(=C/C=C2/SCCN2C)SC1=S	35µM*	-10	-13	100µM*	-4%	-6%
CCCn1c(N)c(C(=O)CN(C)CC(=O)Nc2ccc(C)cc2)c(=O)[nH]c1=O	3%	-10	-28	5%	7%	8%
CSc1ccccc1NC(=O)CN(C)CC(=O)Nc1cc(C)ccc1C	8%	i	-76*	-9%	-4%	-9%
CCC(=O)N(C)/C=C1\Sc2ccccc2C1=O	-7%	-102*	-10	3%	-12%	-3%
COc1ccc(C(C)=NNc2ccc([N+](=O)[O-])cc2S(=O)(=O)Nc2ccccc2C(=O)O)c(OC)c1	-1%	1	5	8%	u	-28%
Cc1nc(N2CCN(Cc3ccc4c(c3)OCO4)CC2)c2cc(-c3ccccc3)sc2n1	8%	13	-21	2%	2%	-14%
O=C(NCc1cccnc1)c1cccn2c(=O)c3sccc3nc12	8%	-21	-6	1%	-1%	5%
Cc1cc(C)nc(SCNC(=O)c2ccc(Cl)cc2)n1	-1%	-9	-101*	15%	-1%	-15%
COc1ccccc1OC(C)C(=O)N(Cc1ccco1)C1CCS(=O)(=O)C1 (stereo not given)	5%	3	15	-8%	-7%	-7%
COc1cc(/C=C2\SC(=Nc3ccccc3)N(CCc3c[nH]c4ccccc34)C2=O)ccc1OC(C)C(=O)O (stereo not given)	-10%	-4	0	100µM*	u	u
C[C@H](NC(=O)N1CCn2c1nc1ccccc12)C(=O)N1CCCCC1	-8%	-9	4	6%	0%	-3%
O=C(NNS(=O)(=O)c1ccc(Cl)cc1)c1cccs1	11%	-4	-8	10%	-3%	-30%
O=C(Nc1ccccc1N1CCOCC1)c1ccc(N2CCCC2=O)cc1	4%	-9	-9	9%	-10%	2%
CC(C)C[C@@H](CSc1ccccc1)N1CCN(CCc2ccccc2)CCC1=O	14%	-77*	-101*	4%	-7%	u
CC(/C=N/NC(=O)C(O)c1ccccc1)=C\c1ccccc1 (stereo not given)	9%	-13	-169*	13%	-2%	1%
Nc1ncc(CCN2CCOCC2)c(-c2ccc(F)cc2)n1	-1%	-121*	-11	-2%	0%	-17%
